From PubChem BioAssay AID1159580 (chemical genetic matrix, 2015)
Out of some 5,500 compounds screened, about 2,000 (36%) were called active. Inconclusive results (about 18%) are left out. No stated cut-off is given here; in the data, active means normalized growth mostly below about 0.91 (no sharp cut-off); inconclusive means no clear call, values can overlap the other calls; inactive means mostly above about 0.92. This is one part of the list.

Assay: chemical genetic growth profiling, strain panel (AID 1159580);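 further: tested at 20 µM; growth read once vehicle control cultures reached saturation at 30 °C; 1 = growth at the plate median or of vehicle wells; lower values mean less growth of the strain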
Conditions: S. cerevisiae deletion strains, growth OD

Measured: normalized growth

O=C1c2ccccc2C(=O)c2sccc21
active: locus YAR019C, strain CDC15, active compounds read low 0.556 | locus YBL105C, strain PKC1, active compounds read low 0.778 | locus YBR135W, strain CKS1, active compounds read low 0.716 | locus YBR136W, strain MEC1, active compounds read low 0.718 | locus YBR160W, strain CDC28, active compounds read low 0.75 | locus YDL017W, strain CDC7, active compounds read low 0.72 | locus YDL028C, strain MPS1, active compounds read low 0.749 | locus YDL101C, strain DUN1, active compounds read low 0.466 | locus YDL108W, strain KIN28, active compounds read low 0.752 | locus YDL132W, strain cdc53, active compounds read low 0.674 | locus YDL214C, strain PRR2, active compounds read low 0.233 | locus YDR052C, strain DBF4, active compounds read low 0.646 | locus YDR054C, strain cdc34, active compounds read low 0.556 | locus YDR226W, strain ADK1, active compounds read low 0.751 | locus YDR477W, strain SNF1, active compounds read low 0.209 | locus YER123W, strain YCK3, active compounds read low 0.183 | locus YER133W, strain GLC7, active compounds read low 0.225 | locus YFL009W, strain cdc4, active compounds read low 0.59 | locus YFL029C, strain CAK1, active compounds read low 0.4 | locus YFR003C, strain YPI1, active compounds read low 0.694 | locus YFR019W, strain FAB1, active compounds read low 0.171 | locus YFR028C, strain CDC14, active compounds read low 0.649 | locus YGR040W, strain KSS1, active compounds read low 0.182 | locus YGR052W, strain FMP48, active compounds read low 0.156 | locus YGR092W, strain DBF2, active compounds read low 0.152 | locus YHR030C, strain SLT2, active compounds read low 0.157 | locus YHR079C, strain IRE1, active compounds read low 0.211 | locus YHR082C, strain KSP1, active compounds read low 0.204 | locus YHR205W, strain SCH9, active compounds read low 0.124 | locus YIL147C, strain SLN1, active compounds read low 0.669 | locus YJL095W, strain BCK1, active compounds read low 0.154 | locus YJL128C, strain PBS2, active compounds read low 0.595 | locus YJL157C, strain FAR1, active compounds read low 0.227 | locus YJR016C, strain ILV3, active compounds read low 0.483 | locus YJR066W, strain TOR1 (second series), active compounds read low 0.147 | locus YJR066W, strain TOR1, active compounds read low 0.15 | locus YKL048C, strain ELM1, active compounds read low 0.33 | locus YKL067W, strain YNK1, active compounds read low 0.272 | locus YKL101W, strain HSL1, active compounds read low 0.209 | locus YKL193C, strain SDS22, active compounds read low 0.498 | locus YKL203C, strain TOR2, active compounds read low 0.158 | locus YLR113W, strain HOG1, active compounds read low 0.303 | locus YLR133W, strain CKI1, active compounds read low 0.196 | locus YLR403W, strain SFP1, active compounds read low 0.154 | locus YML070W, strain DAK1, active compounds read low 0.214 | locus YMR001C, strain CDC5, active compounds read low 0.614 | locus YMR205C, strain PFK2 (second series), active compounds read low 0.236 | locus YMR277W, strain FCP1, active compounds read low 0.46 | locus YNL006W, strain LST8, active compounds read low 0.593 | locus YNL020C, strain ARK1, active compounds read low 0.183 | locus YNL161W, strain CBK1, active compounds read low 0.636 | locus YNL183C, strain NPR1, active compounds read low 0.161 | locus YNL207W, strain RIO2, active compounds read low 0.473 | locus YNL222W, strain SSU72, active compounds read low 0.634 | locus YNL307C, strain MCK1 (second series), active compounds read low 0.16 | locus YOL078W, strain AVO1, active compounds read low 0.511 | locus YOL136C, strain PFK27, active compounds read low 0.192 | locus YOR061W, strain CKA2, active compounds read low 0.244 | locus YOR119C, strain RIO1, active compounds read low 0.221 | locus YOR231W, strain MKK1, active compounds read low 0.206 | locus YOR329C, strain SCD5, active compounds read low 0.579 | locus YPL031C, strain PHO85, active compounds read low 0.184 | locus YPL153C, strain RAD53, active compounds read low 0.207 | locus YPL204W, strain HRR25, active compounds read low 0.198 | locus YPL209C, strain IPL1, active compounds read low 0.684 | locus YPL256C, strain CLN2, active compounds read low 0.223 | locus YPR025C, strain CCL1, active compounds read low 0.705 | locus YPR106W, strain ISR1, active compounds read low 0.601 | locus YPR111W, strain DBF20, active compounds read low 0.691 | strain NNK1, active compounds read low 0.305 | strain TSCII, active compounds read low 0.527
